# Most compounds without a hit are left out; they make up all but 12% or so of the library.
# G9a inh = qHTS Assay for Inhibitors of Histone Lysine Methyltransferase G9a | Histone-lysine N-methyltransferase EHMT2 (Homo sapiens), Q96KQ7 | G9a H3K9 monomethylation, AlphaScreen, 2 h | Potency, µM (series often up to 102 µM), for inactives: at the highest dose activity, negative = inhibition, most hits filed as inhibitors | 350,000 tested, 8.8% active | AID 504332, 2011; also: % is scaled to controls: 0 for no effect and ±100 for the full control effect; nearly all actives have a fitted effect of over 75% in size
#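 Compounds were preincubated with 20 nM G9a for 15 min, after which biotinylated H3K9 peptide (500 nM) and SAM (20 uM) started a 2 h room-temperature reaction. Monomethylated product was quantified by antibody-based AlphaScreen chemiluminescence.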
# JMJD2A Tudor inh = qHTS Assay for Inhibitors of JMJD2A-Tudor Domain; Lysine-specific demethylase 4A (Homo sapiens), O75164; 390,000 tested, 4.4% active; AlphaScreen JMJD2A-Tudor / H3K4me3 peptide binding; Potency, µM (series often up to 114 µM), without a hit: at the top dose activity change, negative = inhibition, most hits filed as inhibitors; also: % is scaled to controls: 0 for no effect and ±100 for the full control effect; nearly all actives have a fitted effect of over 50% in size
# L3MBTL1 block = qHTS Assay for the Inhibitors of L3MBTL1; AlphaScreen L3MBTL1–H3K9me1 peptide binding; Potency, µM (highest dose often 57.1 µM), without a hit: at the top dose activity, negative = inhibition, most hits filed as inhibitors; 230,000 tested, 0.66% active; AID 485360, 2010; also: % is scaled to controls: 0 for no effect and ±100 for the full control effect; nearly all actives have a fitted effect of over 60% in size
# Target sequence (Q9Y468 whole entry, looked up): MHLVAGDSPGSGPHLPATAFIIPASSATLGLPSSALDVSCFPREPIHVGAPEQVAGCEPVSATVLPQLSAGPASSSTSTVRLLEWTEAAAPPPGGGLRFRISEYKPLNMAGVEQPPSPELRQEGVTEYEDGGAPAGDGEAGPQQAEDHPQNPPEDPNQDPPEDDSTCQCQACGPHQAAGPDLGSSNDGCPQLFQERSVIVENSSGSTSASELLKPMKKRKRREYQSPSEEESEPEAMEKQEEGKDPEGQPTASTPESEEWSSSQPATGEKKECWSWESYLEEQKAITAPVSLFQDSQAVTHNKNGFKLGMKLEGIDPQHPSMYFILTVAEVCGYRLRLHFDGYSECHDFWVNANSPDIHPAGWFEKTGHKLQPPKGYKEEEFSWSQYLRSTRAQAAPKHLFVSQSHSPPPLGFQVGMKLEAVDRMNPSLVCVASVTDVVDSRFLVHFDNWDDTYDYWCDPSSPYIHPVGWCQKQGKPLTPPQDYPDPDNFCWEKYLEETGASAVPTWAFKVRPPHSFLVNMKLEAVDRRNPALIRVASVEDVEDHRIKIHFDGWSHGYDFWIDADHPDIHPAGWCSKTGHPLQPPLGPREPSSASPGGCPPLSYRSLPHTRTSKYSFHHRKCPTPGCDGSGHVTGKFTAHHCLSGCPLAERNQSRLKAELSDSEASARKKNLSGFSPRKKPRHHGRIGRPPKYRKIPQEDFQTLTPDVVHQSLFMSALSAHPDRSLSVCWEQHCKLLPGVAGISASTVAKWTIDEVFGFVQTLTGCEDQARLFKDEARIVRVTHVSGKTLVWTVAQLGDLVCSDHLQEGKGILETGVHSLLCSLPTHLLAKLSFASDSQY
#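 Displacement of a biotinylated histone H3(1-15) peptide monomethylated at Lys9 (75 nM) from L3MBTL1 (50 nM) was measured by AlphaScreen after a 30 min room-temperature compound incubation; cefsulodin titration served as intraplate control.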
# BAZ2B inh = qHTS Assay for Inhibitors of BAZ2B | Bromodomain adjacent to zinc finger domain protein 2B (Homo sapiens), Q9UIF8 | AlphaScreen BAZ2B-H3K14Ac peptide displacement | Potency, µM (top dose mostly 114 µM), without a hit: top-dose activity change, negative = inhibition, most hits filed as inhibitors | 360,000 tested, 4.4% active | AID 504333, 2011; also: % is scaled to controls: 0 for no effect and ±100 for the full control effect; nearly all actives have a fitted effect of over 60% in size
#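 Compounds, titrated to a top concentration of 110 uM, were incubated 30 min at room temperature with preformed BAZ2B/acetyl-K14 H3 peptide complex (50 nM each). Proximity signal was measured by AlphaScreen after 20 min with beads.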
# Sfp PPTase inh = qHTS Assay for Inhibitors of Bacillus subtilis Sfp phosphopantetheinyl transferase (PPTase); 4'-phosphopantetheinyl transferase ffp (Bacillus subtilis), Q9F4F7; Biochemical Sfp PPTase activity, qHTS; Potency, µM, inactives show largest response in the series, negative = inhibition, actives largely listed as inhibitors; 310,000 tested, 3.5% active;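 also: the enzyme is Sfp with the accession as filed and its product quenches rhodamine fluorescence; 0% = enzyme reaction without inhibitor and -100% = no enzyme wells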
#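 Fluorescence-quenching assay: 15 nM Sfp-PPTase preincubated 15 min at room temperature with compound, then 5 uM rhodamine-CoA and 12.5 uM BHQ-2-labelled YbbR peptide added. Fluorescence (ex 525/em 598 nm) read at start and after 30 min; difference gives rate.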
# HP1b chromo inh = HTS for Inhibitors of HP1-beta Chromodomain Interactions with Methylated Histone Tails; Chromobox protein homolog 1 (Homo sapiens), P83916; Potency, µM (series often up to 114 µM), for inactives: top-dose activity change, negative = inhibition, most hits filed as inhibitors; 390,000 tested, 0.56% active; AlphaScreen HP1-beta / biotin-H3K9me3 peptide binding; also: nearly all actives have a fitted effect of over 70% in size
#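 HP1-beta protein (50 nM final) preincubated 30 min at room temperature with biotinylated H3(1-18)K9me3 peptide (50 nM) in PBS pH 7.4, 0.01% Tween-20, then compound added for 30 min. AlphaScreen streptavidin donor/nickel chelate acceptor beads (10 ug/mL final), 30 min dark, luminescence read.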
# * = called active by the depositor; ? = inconclusive; nt = no result shown; [ ] = another dose, or the depositor's remark. Calls follow the shape of the dose curve; as a rule, active = well fitted curve in the direction sought with a large enough effect; inconclusive = small, poorly fitted or top-dose-only effect, or another doubt; inactive = no such curve, though single readings can be large; an effect the other way counts as inactive or inconclusive. Potency is read from the fitted curve at half-maximal effect.
SMILES,G9a inh,JMJD2A Tudor inh,L3MBTL1 block,BAZ2B inh,Sfp PPTase inh,HP1b chromo inh
CCn1c(Cc2cccc3ccccc23)nnc1SCC(=O)Nc1nccs1,10µM*,79µM*,-10%,6%,13%,26%
COC(=O)c1cc(C(=O)Nc2cc(C)ccn2)cc([N+](=O)[O-])c1,50µM*,-18%,-9%,-9%,-12%,17%
O=C(CSCc1ccccc1)Nc1cccc(F)c1,9%[59 µM],45µM*,7%,4%,11%,22%
S=C(c1ccc(-c2ccc(Br)cc2)o1)N1CCCCC1,79µM*,?,0%,-5%,13%,-13%
CN(C)c1ccc(NC(=O)Cn2cc(S(=O)(=O)Cc3ccccc3Cl)c3ccccc32)cc1,5µM*,?,nt,25µM*,nt,-18%
Cc1ccc(C)c(NC(=O)CSc2cn(CC(=O)N3CCCCC3)c3ccccc23)c1,-29%[59 µM],-18%,nt,-23%,nt,26%
CC(C)c1ccc(NC(=O)c2cc(S(=O)(=O)N3CCCCC3)cn2C)cc1,4%[59 µM],-19%,nt,-2%,nt,22%[57 µM]
Cc1ccc(Nc2nc(Nc3ccc(Cl)cc3)nc(N3CCOCC3)n2)cc1,nt,-2%[57.1 µM],nt,nt,nt,1%[57 µM]
N#C/C(=C/c1cccn1-c1cccc(C(=O)O)c1)c1ccc(F)cc1,?,-35%,?,50µM*,19%,-2%
CCN(CC)c1ccc(NC(=O)c2cnn(-c3ccccc3)c2-n2cccc2)c(C)c1,?,-28%,nt,-18%,nt,33%
COc1ccc(Br)cc1CNc1ccc2[nH]c(=O)[nH]c2c1,?,50µM*,-14%[11.4 µM],40µM*,-9%,?
CCOC(=O)c1[nH]c(C)c(C(=O)NCc2ccc(C)cc2)c1C,-3%,-4%,nt,-6%,1%,18%
CNCCCOc1ccc(Cl)cc1C(C)(C)C,14µM*,45µM*,-4%,32µM*,?,?
COc1ccccc1C(=O)Nc1nc2cc3c(cc2s1)OCO3,36%,1%[11.4 µM],nt,-2%,10%,72%
Cc1ccccc1-n1c(C)nnc1SCC(=O)NNC(=O)c1ccccc1,5%[59 µM],-10%,13%,-8%,-1%,25%
CCO/C=C1\SC(=S)N(c2ccc(Cl)cc2)C1=O,?,-29%,-19%,-36%,?,-15%
Cc1oc(-c2ccccc2F)nc1Cn1c(SCc2ccccc2F)nc2ccncc21,13µM*,?,nt,?,nt,-1%
COc1ccc(CCNC(=O)Cn2nnc(-c3cccc(C(F)(F)F)c3)n2)cc1OC,7%[59 µM],-8%,nt,-14%,nt,21%
CC(C)(C)c1ccc2c(c1)N(CC(=O)O)C(=O)CO2,-29%,-8%,3%,-34%,21%,36%
Cc1ccc(-c2cn3c(n2)sc2cc(C(=O)NC4CCCCC4)ccc23)cc1,10%[59 µM],-7%,nt,1%,nt,37%
O=C1c2ccccc2C(=O)N1c1cnc2ccccc2c1,nt,-10%,nt,nt,nt,nt
O=C(NNC(=O)c1cccc(S(=O)(=O)N2CCc3ccccc32)c1)c1ccccc1,10%,-17%,4%,-12%,21%,25%
O=C(CSc1nnc2scc(-c3ccccc3)n12)c1ccc2c(c1)OCCO2,89µM*,-2%,nt,9%,-13%,23%
O=c1c2c(-c3ccccc3)csc2nc2n1CCC2,-36%[12.7 µM],-19%,-4%[11.4 µM],9%,32µM*,-20%
Nc1cccc(-c2nc3ccc(C(=O)c4ccccc4)cc3[nH]2)c1,nt,?,-13%,50µM*,3%,-11%
SMILES,G9a inh,JMJD2A Tudor inh,L3MBTL1 block,BAZ2B inh,Sfp PPTase inh,HP1b chromo inh
O=C1CC(Sc2nnc(-c3ccccc3)o2)C(=O)N1c1ccccc1 (configuration not stated),?,-8%,-8%[11.4 µM],10%,22µM*,3%
OC[C@H]1OC(Nc2ccc(N=Nc3ccccc3)cc2)[C@@H](O)[C@@H](O)[C@@H]1O (some centres not stated),nt,-35%,nt,?,-2%,11%
O=C(CNC(=O)C1CCCCC1)OCC(=O)c1ccc(C2CCCCC2)cc1,nt,13%[57.1 µM],nt,nt,nt,18%[57 µM]
CCN(CC)CCOC(=O)c1ccc(N/C=C(/C#N)c2nc(-c3cccc(OC)c3)cs2)cc1,28µM*,-11%,nt,?,?,11%
COc1cccc(C2C(C(=O)/C=C/c3ccco3)=C(O)C(=O)N2CCN2CCOCC2)c1 (configuration not stated),50µM*,-31%,nt,nt,?,28%
Cc1ccc(CNC(=O)Cn2c(=O)n(-c3ccc(Cl)cc3)c(=O)c3c(C)c(C)sc32)cc1,8%[59 µM],-3%,nt,-1%,nt,25%
CCSc1ccc(-c2ccco2)nn1,18µM*,-17%,nt,-25%,14µM*,19%

# Bioassay records as filed in PubChem BioAssay.
